Assay outcomes as filed in PubChem BioAssay.
KB-V1 cytotox: qHTS assay for MDR1-selective chemotherapeutics: Primary screen using the drug-selected MDR subline cells KB-V1 | Potency, µM (titrated, usually from 46.1 µM), hits mostly cytotoxic | 400,000 compounds, 3.4% hits | KB-V1 MDR cells viability, CellTiter-Glo, 72 h; also: % is scaled to controls: 0 for no effect and ±100 for the full control effect; nearly all actives have a fitted effect of over 60% in size
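Compound-treated KB-V1 multidrug-resistant cells, 72 h, 37 degrees C; viability by CellTiter-Glo. Fitted qHTS curves give the values.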
PINK1 modulator: A Quantitative High throughput Screen to Identify Chemical Modulators of PINK1 Expression; PINK1 immunofluorescence, high-content cytometry, 24 h; Potency, µM (series often up to 76.6 µM), without a hit: at the highest dose activation (PINK1 increase), actives largely listed as activators; 410,000 compounds, 0.2% hits; active = well fitted activation curve with a large enough effect; inconclusive = small, poorly fitted or top-dose-only effect; cell line not stated here; also: % of control where 0% means no effect; nearly all actives have a fitted effect of over 65% in size
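Measures PINK1 amount and localization on or inside mitochondria by immunofluorescence. Stable cells get compounds at 5 concentrations for 24 hours before fixation and staining; CCCP controls included.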
MCF10A rereplic: A quantitative high throughput screen for small molecules that induce DNA re-replication in MCF 10a normal breast cells. MCF 10A DNA re-replication, Hoechst nuclear intensity, 48 h. 350,000 compounds, 2.9% hits. Potency, µM (series often up to 46.1 µM), for the others: top-dose activity, positive = re-replication, actives largely listed as activators; also: % of control where 0% means no effect; nearly all actives have a fitted effect of over 50% in size
KB-3-1 cytotox: qHTS assay for MDR1-selective chemotherapeutics: Primary screen using the parental adenocarcinoma cell KB-3-1. KB-3-1 viability, CellTiter-Glo ATP luminescence, 72 h. Potency, µM (doses to about 46.1 µM), hits mostly cytotoxic. 400,000 compounds, 1.4% hits. AID 1347075, 2019; also: % is scaled to controls: 0 for no effect and ±100 for the full control effect; nearly all actives have a fitted effect of over 60% in size
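Parental KB-3-1 viability, qHTS format: 72 h compound exposure, 37 °C; CellTiter-Glo; media-only wells and DMSO plates as controls; concentration-effect fits on corrected data.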
SW480 rerep: A quantitative high throughput screen for small molecules that induce DNA re-replication in SW480 colon adenocarcinoma cells; SW480 DNA re-replication, Hoechst DNA content imaging, 48 h; 340,000 compounds, 1.8% hits; Potency, µM (highest dose often 46.1 µM), inactives show top-dose re-replication activation, most hits filed as activators; AID 624297, 2012; also: % of control where 0% means no effect; nearly all actives have a fitted effect of over 55% in size
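Compounds, transferred as 23 nL by pin tool, were incubated with cells for 48 hr; DNA content per nucleus was then quantified by Hoechst staining and fluorescence plate imaging.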
* hit, by the source's call; [ ] = another dose, or the depositor's remark. Shown are actives, neighbours in structure and some others; about 6.7% of the full set was active somewhere. Unless noted, calls follow the shape of the dose curve; as a rule, active = well fitted curve in the direction sought with a large enough effect; inconclusive = small, poorly fitted or top-dose-only effect, or another doubt; inactive = no such curve, though single readings can be large; an effect the other way counts as inactive or inconclusive. Potency is read from the fitted curve at half-maximal effect.

How did c1cncc(-c2cncnc2NCc2cccs2)c1 do in these assays?
PINK1 modulator: -1%

What do the screens show for `CCCS(=O)(=O)N1CCC(C(=O)NCCCOC)CC1`?
KB-V1 cytotox: inactive; PINK1 modulator: 0%; MCF10A rereplic: 0%; KB-3-1 cytotox: inactive; SW480 rerep: -7%

Results for COc1cc2ccccc2cc1C(=O)N/N=C/c1cccnc1 ?
KB-V1 cytotox: inconclusive; PINK1 modulator: 6%; MCF10A rereplic: -2%; KB-3-1 cytotox: 16µM*; SW480 rerep: 1%

What do the screens show for `COc1ccc(CN(C)CC(=O)Nc2cc3oc4ccccc4c3cc2OC)c(OC)c1`?
KB-V1 cytotox: inactive; PINK1 modulator: 10%; MCF10A rereplic: inconclusive; KB-3-1 cytotox: inactive; SW480 rerep: 24%

What do the screens show for `COc1cc2c(cc1OC)CN(c1nc(CN3CCOCC3)nc3sc4c(c13)CCCC4)CC2`?
KB-V1 cytotox: inconclusive; PINK1 modulator: 1%; MCF10A rereplic: 18µM*; KB-3-1 cytotox: inconclusive; SW480 rerep: 8%

Results for COc1cccc(/C=N/NC(=O)N/N=C/c2cccc(OC)c2O)c1O ?
KB-V1 cytotox: inactive; PINK1 modulator: 0%; MCF10A rereplic: 14%; KB-3-1 cytotox: inactive; SW480 rerep: inconclusive

How did Cc1ccc(NC(=O)c2cc3c(s2)CCCC3)cc1S(=O)(=O)Nc1ccccc1Cl do in these assays?
KB-V1 cytotox: inconclusive; PINK1 modulator: 6%; MCF10A rereplic: 17%; KB-3-1 cytotox: inconclusive; SW480 rerep: inconclusive

How did CCCCn1nnnc1C(c1cc2ccccc2o1)N(Cc1ccccc1)Cc1ccccc1 (centres undefined) do in these assays?
KB-V1 cytotox: inconclusive; PINK1 modulator: 0%; KB-3-1 cytotox: inconclusive

What do the screens show for `O=C(NC1CCCC1)C(c1ccc(F)cc1)N(Cc1ccc(Cl)cc1)C(=O)CCl` (centres undefined)?
KB-V1 cytotox: 16µM*; PINK1 modulator: -6%; MCF10A rereplic: 11%; KB-3-1 cytotox: inconclusive; SW480 rerep: 1%

What do the screens show for `O=C(Nc1nc(-c2ccccc2)cs1)C1CCCCN1S(=O)(=O)c1ccccc1` (centres undefined)?
KB-V1 cytotox: inconclusive; PINK1 modulator: 1%[38.3 µM]; MCF10A rereplic: 6%; KB-3-1 cytotox: inactive; SW480 rerep: -2%

Results for CSc1cccc(-n2cc(-c3ccc4c(c3)OCO4)[nH]c2=O)c1 ?
KB-V1 cytotox: 7.3µM*; PINK1 modulator: 10%; MCF10A rereplic: 21µM*; KB-3-1 cytotox: 4.1µM*; SW480 rerep: 21µM*

How did COc1cc(C(=O)N2c3ccccc3CC2C)cc(OC)c1OC (centres undefined) do in these assays?
KB-V1 cytotox: 18µM*; PINK1 modulator: 7%; MCF10A rereplic: -1%; KB-3-1 cytotox: inconclusive; SW480 rerep: 5%

Results for CC(C)(C)c1ccc(C(=O)N2CCC(NC(=O)c3ccccc3)CC2)cc1 ?
KB-V1 cytotox: inactive; PINK1 modulator: 1%; MCF10A rereplic: 4%; KB-3-1 cytotox: inactive; SW480 rerep: -7%

What do the screens show for `O=C(c1cnccn1)N1CCC[C@@]2(CCN(Cc3cc(C(F)(F)F)cc(C(F)(F)F)c3)C2)C1`?
PINK1 modulator: 0%

Results for COc1ccc(C(C)=O)cc1COc1cccnc1[N+](=O)[O-] ?
KB-V1 cytotox: 15µM*; PINK1 modulator: 11%; MCF10A rereplic: inconclusive; KB-3-1 cytotox: inactive; SW480 rerep: inconclusive

How did COc1cc([N+](=O)[O-])cc(/C=N/NC(=O)C(O)(c2ccccc2)c2ccccc2)c1O do in these assays?
KB-V1 cytotox: inactive; PINK1 modulator: -2%; MCF10A rereplic: inconclusive; KB-3-1 cytotox: inactive; SW480 rerep: inconclusive

How did COc1cc(/C=C(\C#N)C(=O)NC2CCCCC2C)ccc1OS(=O)(=O)c1ccc(C)cc1 (centres undefined) do in these assays?
KB-V1 cytotox: inactive; PINK1 modulator: -1%; MCF10A rereplic: 18µM*; KB-3-1 cytotox: inconclusive; SW480 rerep: inconclusive

What do the screens show for `COc1ccc(-c2cc(C(F)(F)F)nc(-n3ccnc3C)n2)cc1`?
KB-V1 cytotox: 21µM*; PINK1 modulator: 19%; MCF10A rereplic: 8%; KB-3-1 cytotox: inconclusive; SW480 rerep: -7%

Results for Cc1ccc(Nc2ncc(C(=O)NCCCN3CCN(C)CC3)c3ccccc23)cc1Cl ?
KB-V1 cytotox: inconclusive; PINK1 modulator: 1%; MCF10A rereplic: 23µM*; KB-3-1 cytotox: inactive; SW480 rerep: inconclusive

What do the screens show for `Cc1cc(C)cc(-n2ccnc2SCC(=O)Nc2ccc(C)c(Cl)c2)c1`?
KB-V1 cytotox: inactive; PINK1 modulator: 7%; KB-3-1 cytotox: inactive

What do the screens show for `O=C1CCCC2=C1C1(CCCCC1)N=C(Nc1nc3ccccc3s1)N2`?
KB-V1 cytotox: inactive; PINK1 modulator: -2%[38.3 µM]; MCF10A rereplic: 10µM*; KB-3-1 cytotox: inactive; SW480 rerep: 15%

Results for O=C(Nc1ccc(Cl)cc1C(=O)NCCN1CCOCC1)c1ccc(Cl)cc1Cl ?
KB-V1 cytotox: 4.6µM*; PINK1 modulator: 1%; MCF10A rereplic: 1%; KB-3-1 cytotox: inactive; SW480 rerep: 0%

How did Cc1c(C(=O)NCc2ccccc2C(F)(F)F)sc(=O)n1Cc1ccc(Cl)c(Cl)c1 do in these assays?
KB-V1 cytotox: inconclusive; PINK1 modulator: 0%; KB-3-1 cytotox: inactive

How did O=C(/C=C\c1ccco1)Nc1nc(-c2ccccc2)cs1 do in these assays?
KB-V1 cytotox: inconclusive; PINK1 modulator: 1%; MCF10A rereplic: inconclusive; KB-3-1 cytotox: inactive; SW480 rerep: -14%

How did CCc1c(C)nc2nncn2c1NCc1ccccc1 do in these assays?
KB-V1 cytotox: inconclusive; PINK1 modulator: 0%; KB-3-1 cytotox: inactive

How did O=C(Nc1cccc(Cl)c1)Nc1nnc([C@H]2C[C@H](O)[C@@H](CO)O2)s1 do in these assays?
KB-V1 cytotox: inactive; PINK1 modulator: -1%; KB-3-1 cytotox: inactive

What do the screens show for `Cc1cc(N2C(=O)C(O)=C(C(=O)c3ccc(C)o3)C2c2cccc(Oc3ccccc3)c2)no1` (centres undefined)?
KB-V1 cytotox: inactive; PINK1 modulator: 0%; MCF10A rereplic: 26µM*; KB-3-1 cytotox: inactive; SW480 rerep: inconclusive

Results for CC1=C(n2nnc3ccccc32)C(c2ccccc2)C(C#N)=C(N)O1 (centres undefined) ?
KB-V1 cytotox: inactive; PINK1 modulator: -3%; MCF10A rereplic: 5%; KB-3-1 cytotox: inactive; SW480 rerep: 1%

Results for CCCCCCN1C=CC(=C/C=C(\C#N)C(=O)OCC)C=C1 ?
KB-V1 cytotox: 8.2µM*; PINK1 modulator: 13µM*; MCF10A rereplic: 6%; KB-3-1 cytotox: inactive; SW480 rerep: -3%
